From publication PMC4336329 (PLoS ONE, 2015)
The campaign covered roughly 310,000 compounds. About 14,000 (4.5%) showed an effect of 50% or more. Effects have a minus sign here. Shown is part of a subset that was picked to be rich in strong results.

What follows are compounds tested against human ether-à-go-go-related gene (hERG) potassium channel (human, UniProt Q12809) (assay: primary screen, population patch clamp on CHO cells stably expressing hERG; higher = less effect of the substance).
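Further: peak tail current of the secondary pulse compared with the same well before compound.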

Sequence of human ether-à-go-go-related gene (hERG) potassium channel (Q12809 whole entry, looked up): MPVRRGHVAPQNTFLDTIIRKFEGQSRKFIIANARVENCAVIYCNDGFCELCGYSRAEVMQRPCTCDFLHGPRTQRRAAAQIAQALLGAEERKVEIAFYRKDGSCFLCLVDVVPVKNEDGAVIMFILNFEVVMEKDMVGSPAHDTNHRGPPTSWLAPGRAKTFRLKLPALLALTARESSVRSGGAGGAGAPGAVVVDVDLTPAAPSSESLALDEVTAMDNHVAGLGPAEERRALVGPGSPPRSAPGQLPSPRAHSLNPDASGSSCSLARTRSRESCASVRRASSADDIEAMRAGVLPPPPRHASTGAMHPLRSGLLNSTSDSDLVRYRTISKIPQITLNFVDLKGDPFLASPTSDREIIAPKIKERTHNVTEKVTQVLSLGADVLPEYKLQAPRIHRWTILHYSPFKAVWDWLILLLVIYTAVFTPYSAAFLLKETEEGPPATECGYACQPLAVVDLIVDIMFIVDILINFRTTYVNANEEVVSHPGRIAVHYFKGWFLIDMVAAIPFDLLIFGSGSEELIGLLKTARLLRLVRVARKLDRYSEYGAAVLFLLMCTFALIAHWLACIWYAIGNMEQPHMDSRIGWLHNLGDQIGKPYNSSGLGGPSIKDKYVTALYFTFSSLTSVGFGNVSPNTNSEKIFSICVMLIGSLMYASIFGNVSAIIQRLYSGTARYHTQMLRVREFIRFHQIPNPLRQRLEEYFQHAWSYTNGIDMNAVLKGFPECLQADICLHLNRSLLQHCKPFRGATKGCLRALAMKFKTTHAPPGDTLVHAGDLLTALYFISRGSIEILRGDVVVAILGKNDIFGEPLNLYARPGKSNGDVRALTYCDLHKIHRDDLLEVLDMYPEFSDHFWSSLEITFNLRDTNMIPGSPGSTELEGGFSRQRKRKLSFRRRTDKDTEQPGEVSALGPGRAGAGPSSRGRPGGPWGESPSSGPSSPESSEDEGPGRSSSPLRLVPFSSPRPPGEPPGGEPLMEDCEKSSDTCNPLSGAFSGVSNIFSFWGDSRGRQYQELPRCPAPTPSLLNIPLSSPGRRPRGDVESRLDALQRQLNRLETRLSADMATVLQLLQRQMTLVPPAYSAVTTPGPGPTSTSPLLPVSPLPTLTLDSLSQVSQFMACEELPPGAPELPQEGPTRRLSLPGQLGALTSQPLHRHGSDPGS

| Structure (SMILES) | hERG current change (%, negative = inhibition) at 10uM [%] |
| --- | --- |
| O=C(Nc1ccc(OC(F)(F)F)cc1)c1ccc(S(=O)(=O)N2CCOCC2)o1 | -53.7 |
| Cc1c(Cl)cnc(NC(=O)COC(=O)c2ccc([N+](=O)[O-])s2)c1Cl | 6.06 |
| Cc1cccc(N(CC(=O)NC2CCCCC2)C(=O)c2ccc(C)s2)c1 | -24.7 |
| CCOC(=O)c1sc(=N)n(-c2ccc(OC)cc2)c1C | -4.06 |
| COc1c(C)cccc1C(=O)Nc1ccc(N2CCN(S(C)(=O)=O)CC2)cc1 | 5.12 |
| COc1ccc(/C=N/N2C(=O)C3C4C=CC(C4)C3C2=O)cc1[N+](=O)[O-] (stereo not drawn) | -6.14 |
| O=C(NCC1CCCO1)c1cccc(Oc2ccc([N+](=O)[O-])cc2)c1 (stereo not drawn) | -73.7 |
| CCCC(=O)NC(=S)Nc1cccc(Cl)c1N1CCCCC1 | 14.1 |
| CSc1cccc(NC(=S)NCCCO)c1 | -4.03 |
| O=C(c1cc(F)ccc1F)C1CCCN(CCCc2ccccc2)C1 (stereo not drawn) | -73.2 |
| O=C(CN1CCN(Cc2cccc(F)c2)CC1)Nc1ccccc1F | -55.9 |
| Cc1ccc(CN2CCC(n3nccc3NC(=O)C3CCOC3)CC2)cc1C (stereo not drawn) | -20.5 |
| COCCCn1c(C(=O)N2CCOCC2)cc2c(=O)n3cccc(C)c3nc21 | -11.4 |
| O=C(CSc1nnc(-c2ccncc2)o1)Nc1nncs1 | 15.5 |
| Cc1ccc(C)c(COC(=O)c2cc([N+](=O)[O-])ccc2N2CCOCC2)c1 | 5.73 |
| CCN(CC(=O)NCc1ccc(F)cc1)C(=O)CN1CCN(c2ccc(OC)cc2)CC1.O=C(O)C(=O)O | -61.9 |
| COc1ccccc1NC(=O)COc1coc(CN2CCN(c3ccccc3)CC2)cc1=O | -60 |
| Cc1ccc(C)c(OC(C)C(=O)Nc2nccs2)c1 (stereo not drawn) | 3.8 |
| Cc1cc(Cl)c(S(=O)(=O)NCc2ccncc2)cc1OCC(N)=O | 1.62 |
| CN(C)S(=O)(=O)c1cccc(NC(=O)CSc2nc3c(cc2C#N)C(=O)CC(C)(C)C3)c1 | -34.7 |
| COc1cc(C(=O)N/N=C/c2ccc(OC(=O)c3ccccc3Cl)cc2)ccc1O | -10.5 |
| COC(=O)CCC(=O)NC1CC(C)(C)Cc2c1cnn2-c1ccc(F)cc1 (stereo not drawn) | 4.42 |
| COC(=O)C1=C(c2ccc(C(C)=O)cc2)C[C@@H]2CC[C@H]1N2C(=O)NCc1ccc(C(F)(F)F)cc1 | 30 |
| CCCn1c(=S)[nH]c2cc(C(=O)NCC3CCCO3)ccc2c1=O (stereo not drawn) | 3.73 |

| Structure (SMILES) | hERG current change (%, negative = inhibition) at 10uM [%] |
| --- | --- |
| CSc1ccccc1C(=O)C1CCCN(Cc2ccncc2)C1 (stereo not drawn) | -41.7 |
| COc1ccc(-c2csc3nc(-c4ccccc4OC)oc(=O)c23)cc1 | 19.1 |
| CCc1cc2cc(C(=O)Nc3ccc(F)cc3)sc2s1 | 3.32 |
| C#CC[N+](C)(C)CC#Cc1ccc(C)cc1.[Br-] | 6.33 |
| CCOC(=O)c1sc(NC(=O)CSc2nnc(-c3ccc(OC)cc3)n2CCOC)nc1C | -27.3 |
| O=C(NCCc1ccc(Cl)cc1)C1CCN(S(=O)(=O)c2ccc(-n3cnnn3)cc2)CC1 | -69 |
| CC(O)c1nc2ccccc2n1CC(=O)Nc1ccc(F)cc1Cl (stereo not drawn) | 14.2 |
| Cc1cc(C)c2c(c1)/C(=N/NS(=O)(=O)c1ccccc1)CCC2 | 7.48 |
| Cc1cc(NC(=O)c2cccc(S(=O)(=O)N3CCCCCC3)c2)n(-c2ccccn2)n1 | 13.4 |
| CCOC(=O)c1ccc(N=c2sc(C(=O)OC)cc(=O)n2CCCN2CCOCC2)cc1.Cl | -16.9 |
| N#Cc1cc(NC2CCCC2)c([N+](=O)[O-])cc1C#N | -5.68 |
| Cc1ccc(C)c(NC(=S)NNc2ccc(F)cc2F)c1 | 5.57 |
| Cc1noc(C)c1S(=O)(=O)N1CCN(c2ccccc2)CC1 | -5.33 |
| COc1ccccc1-c1nnc(NC(=O)C(C)Sc2nncn2C)s1 (stereo not drawn) | -1.37 |
| CCOC(=O)C1(CCOc2ccccc2)CCN(Cc2ccc(OC)c(O)c2)CC1 | -82.2 |
| COc1ccc(NC(=O)CSc2nnc(C3CCCCC3)n2N)cc1OC | 21.9 |
| CCN1CCN(c2ccc(S(=O)(=O)N3CCCCC3)cc2NC(=O)COc2ccccc2)CC1 | -66.6 |
| O=C(CC1C(=O)NCCN1CC(c1ccccc1)c1ccccc1)NCC1CCOCC1 (stereo not drawn) | 6.24 |
| COc1ccc(N(CC(=O)N2CCN(c3ccccc3F)CC2)S(=O)(=O)c2c(C)n[nH]c2C)cc1 | -20.6 |
| Cc1ccccc1NC(=O)Cn1nnc2sc3c(c2c1=O)CC(C)(C)OC3 | -35.2 |
| OCCC1CCCCN1CC(O)COCc1ccc(Cl)cc1 (stereo not drawn) | -7.29 |
| CCOC(=O)C1(CCOc2ccccc2)CCN(C(=O)CCSC)CC1 | -42 |
| O=C(CN1CCN(c2ccc(F)cc2)CC1)Nc1ccc(S(=O)(=O)N2CCOCC2)cc1 | 0.845 |
| CCOc1cc(CNCCSc2nnnn2C)cc(Br)c1OCc1ccccc1.Cl | -23.1 |

| Structure (SMILES) | hERG current change (%, negative = inhibition) at 10uM [%] |
| --- | --- |
| S=C(NC1CCCCC1)N1CCc2ccccc2C1 | -5.33 |
| COc1ccccc1CN(C)C(=O)c1ccc(COc2ccccc2)cc1 | 6.77 |
| O=C(Nc1ccccc1N1CCOCC1)c1ccc(Br)o1 | 1.26 |
| COc1ccc(C(=O)OCC(=O)NCC2CCCO2)cc1 (stereo not drawn) | 17.7 |
| CC(C)CNC(=O)[C@H](Cc1ccccc1)NC(=O)c1ccco1 | -6.82 |
| CCOC(=O)C1CCN(S(=O)(=O)c2ccc(CNC(=O)c3ccccc3)s2)CC1 | -50.3 |
| COc1ccccc1CN(CC(=O)NCc1ccc(F)cc1)C(=O)c1csnn1 | -35.3 |
| O=C(CSc1n[nH]c(=O)n1C1CC1)c1c[nH]c2ccccc12 | 9.29 |
| COCCC(=O)N1CCCC(C(=O)c2ccc(Oc3ccccc3)cc2)C1 (stereo not drawn) | -79.3 |
| Cc1cc(C)cc(-c2nnc(SCC(=O)NCc3cccs3)o2)c1 | 4.21 |
| COc1ccc(NC(=O)C(Sc2nnc3ccccn23)c2ccccc2)cc1Cl (stereo not drawn) | -1.62 |
| Cc1cccc(CCNC(=O)C2CCC(=O)N(Cc3ccc(Cl)cc3)C2)n1 (stereo not drawn) | 5.05 |
| COc1ccccc1-c1cc(C(=O)Nc2cc(C)nn2-c2ccccc2)no1 | 17 |
| COc1cc(N2C(=O)c3ccccc3C2=O)c(Cl)cc1C(=O)OCC(=O)N(C)C | -28.5 |
| COc1ccc(-n2cc(CNCc3cccnc3)c(-c3cccc(F)c3)n2)cc1 | -47.7 |
| Cc1nonc1NC(=O)CSc1nc(CCC2CCCC2)nc2ccccc12 | 3.64 |
| COc1ccc(-c2noc(CCC(=O)Nc3cc(OC)ccc3OC)n2)cc1 | -14.7 |
| Cc1c(CCC(=O)NCCCn2ccnc2)c(=O)oc2c(C)c3occ(C(C)(C)C)c3cc12 | -67 |
| CCn1ccnc1CN1CCC(n2nccc2NC(=O)c2ccccc2OC)CC1 | -69.9 |
| COC(=O)C1C(=O)N2CCCSC2=C(C#N)C1c1cccs1 (stereo not drawn) | 1.49 |
| Cc1ccc(C(=O)C2CCN(C(=O)c3ccc(C)cc3)CC2)cc1 | -36.8 |
| COC(=O)CCC(=O)Nc1ccccc1C(=O)Nc1ccccc1 | 9.16 |
| COc1cccc2cc(C(=O)Nc3cc(C)cc(C)c3)/c(=N/NS(=O)(=O)c3ccccc3)oc12 | 19.5 |
| Cc1cc(NCCC(C)C)n2nc(C)c(-c3ccccc3)c2n1 | 1.03 |

| Structure (SMILES) | hERG current change (%, negative = inhibition) at 10uM [%] |
| --- | --- |
| Cc1cccc(NC(=O)COc2ccccc2C)n1 | 7.83 |
| O=C(CCCN1C(=O)/C(=C/c2cccc(Br)c2)SC1=S)NCCCN1CCOCC1 | -18.1 |
| CCN1CCN(c2ccc(S(=O)(=O)N3CCCCC3)cc2NC(=O)Cc2c(Cl)cccc2Cl)CC1 | -38.6 |
| CC(=O)Nc1ccc(S(=O)(=O)N2CCN(Cc3cccc([N+](=O)[O-])c3)CC2)cc1.O=C(O)C(=O)O | -3.41 |
| CCOC(=O)N1CCC(N2C(=O)c3ccc(C(=O)Nc4ccc(OC)c(OC)c4)cc3C2=O)CC1 | 23.2 |
| Cc1oc(-c2ccc(Cl)cc2)nc1CN1CCC(C(=O)N2CCc3ccccc3C2)CC1 | -74 |
| CCn1c(N2CCN(S(=O)(=O)c3ccc(F)cc3)CC2)nc2ccccc21 | -36.2 |
| C=CCNC(=O)c1ccc(N(C)S(=O)(=O)c2ccc(OC)cc2)cc1 | -57.4 |
| O=C(CSc1ccc(F)cc1)N1CCOCC1 | 16.2 |
| Cc1cc(C(=O)OCC(=O)Nc2cccc(S(N)(=O)=O)c2)c2ccccc2n1 | -4.62 |
| O=C1CCc2cc(S(=O)(=O)NC3CCCCC3)ccc2N1 | -19.3 |
| OCC1(Cc2ccccc2)CCCN(Cc2ccc3c(c2)OCCO3)C1 (stereo not drawn) | -24.6 |
| O=C(Nc1ccc2c(c1)OCO2)C(c1ccc(Cl)cc1)N1CCN(C(=O)c2ccco2)CC1 (stereo not drawn) | -40 |
| N#C/C(=C\c1cccnc1)c1ccc(Br)cc1 | -5.44 |
| COCC(=O)NC1CC2CCCC(C1)N2Cc1ccccc1 (stereo not drawn) | -4.63 |
| CCn1c(Cc2ccccc2)nnc1SCC(=O)Nc1ccccc1F | -5.46 |
| O=C(c1ccc(Cl)cc1)N1CCC(C(=O)N2CCN(c3ncccn3)CC2)CC1 | -56.6 |
| Cn1c(=O)c(=O)n(C)c2cc(S(=O)(=O)N3CCN(Cc4ccccc4)CC3)ccc21 | -63.4 |
| O=S(=O)(c1ccc(Cl)cc1)N1CCN(C2CCN(Cc3ccccc3)CC2)CC1 | -71.4 |
| COc1ccccc1CN1Cc2cccc3c2[C@@H](CC1=O)[C@H](O)[C@H](O)C3 | 4.43 |
| Cc1ccccc1N1CCN(Cc2c[nH]c3ccccc23)CC1 | -62.1 |
